In PubChem BioAssay AID1259422 (The Scripps Research Institute Molecular Screening Center, 2018):
Several values for one entry are separate records, joined by “and”; a condition that tells them apart may be missing. Equal values may be shown once. Screen size: about 640,000 compounds; about 9,300 (1.5%) were called active. Cut-off read from the data, not from the text of the source: active = inhibition above about 32%; inactive = the rest. What follows is part of a selection rich in actives, with near analogues and random picks from the rest.

assay: TEAD-YAP interaction inhibition, primary screen, TEAD-YAP interaction inhibitor project, luminescence, HEK-TIYL cells (AID 1259422); conditions: TEAD-Gal4/YAP UAS-luciferase luminescence, at 9.12 µM, hits give high values;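 note: 0% = median of test compound wells and 100% = reference inhibitor wells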

| Compound | inhibition |
| --- | --- |
| Cc1nc(NC(=O)c2ccc(C(C)(C)C)cc2)sc1C(=O)N1CCOCC1 | 13.1% (inactive) |
| COc1ccc(S(=O)(=O)N2CCc3ccccc3C2)cc1Cl | 14.1% (inactive) |
| CCOc1ccc(C2=CC(c3cc(OC)c(OC)c(OC)c3)n3ncnc3N2)cc1 (centres undefined) | 66.9% (active) |
| COc1cc(NC(=O)CC(C)C)c(C(=O)O)cc1OC | 12.1% (inactive) |
| CCOC(=O)c1ccc(S(=O)(=O)NNC(=O)CCN2C(C)CCCC2C)cc1 (centres undefined) | 4.62% (inactive) |
| CC1=CN2C(=O)NC(C(F)(F)F)(C(F)(F)F)N=C2S1 | -16.6% (inactive) |
| NC(=O)c1ccc(C(=O)N2CCC3(CC2)NC(=O)c2ccccc2O3)c(F)c1 | 9.77% (inactive) |
| O=C(N/N=C/c1ccc2c(c1)OCO2)c1cc(O)c(O)c(O)c1 | 9.47% (inactive) |
| Cc1ccc(N2CC(O)=C(c3nc4ccccc4n3C)C2=N)cc1C | -5.77% (inactive) |
| COCCOC(=O)C1=C(C)NC2=C(C(=O)CC(c3cccs3)C2)C1c1ccc(C)s1 (centres undefined) | 16% (inactive) and 7.86% (inactive) |
| CC1CCCC(NC(=O)C(C)n2c(=O)c3cccn3c3cccnc32)C1C (centres undefined) | 3.19% (inactive) |
| COc1ccccc1N1CCN(C(=O)c2n[nH]c(=O)c3ccccc23)CC1 | 59% (active) |
| Cn1c(=O)c(=O)n(C)c2cc(S(=O)(=O)N3CCCc4ccccc43)ccc21 | -1.32% (inactive) |
| O=c1c2ccccc2ncn1CCCCOc1ccccc1F | 5.72% (inactive) |
| COc1ccccc1Cn1c(SCC(=O)Nc2ccc(N(C)C)cc2)nc2ccccc2c1=O | -7.65% (inactive) |
| CCOc1ccc(C2C(C#N)=C(N)N(c3ccc(F)cc3)C3=C2C(=O)CCC3)cc1 (centres undefined) | -0.96% (inactive) |
| O=C(CNC(=O)c1ccco1)N/N=C/c1ccc(F)cc1 | 2.91% (inactive) |
| NC(=O)CN(c1cc(C(F)(F)F)ccc1Cl)S(=O)(=O)c1ccccc1 | -1.66% (inactive) |
| CC(=O)Nc1ccc(Nc2cc(C)nc(NCc3ccc4c(c3)OCO4)n2)cc1 | 31.4% (inactive) |
| Cn1c(-c2ccco2)nc2cc3ccccc3cc21 | 90.5% (active) |

| Compound | inhibition |
| --- | --- |
| COc1ccc2[nH]cc(CCNC(=O)C3CCN(c4nc5ccccc5n4C)CC3)c2c1 | 34.1% (active) |
| O=C(Cc1cccc(Cl)c1)NCC1CCC2(CCN(C(=O)C3CC3)CC2)O1 (centres undefined) | -0.11% (inactive) |
| Cc1nc2ccc(Cc3ccc4nc(C)oc(=O)c4c3)cc2c(=O)o1 | -1.07% (inactive) |
| COCCOC(=O)c1c(C)oc2ccc(NS(=O)(=O)c3ccc(Cl)cc3)cc12 | -2.27% (inactive) |
| O=C(NCc1ccccc1)C1CC12CCN(Cc1ccsc1)CC2 (centres undefined) | 50.1% (active) |
| N#C/C=C(/CC(O)(c1nc2ccccc2s1)C(F)(F)F)N1CCCC1 (centres undefined) | 2.12% (inactive) |
| CCOC(=O)c1[nH]ncc1CN1CCCC(N(C)CCc2ccccc2)C1 (centres undefined) | -7.42% (inactive) |
| Cc1ccc(/C=C2/SC(=Nc3ccccc3Cl)NC2=O)cc1 | 37.2% (active) |
| CC12C=CC3(O1)C(C(=O)N(CC1CCCO1)C3C(=O)NC1CCCCC1)C2C(=O)Nc1ccc(Cl)c(Cl)c1 (centres undefined) | 2.66% (inactive) |
| COC(=O)C1=C(C)OC(N)=C(C#N)C1c1ccc(OCc2ccccc2)cc1 (centres undefined) | -17.6% (inactive) |
| CC(=O)Oc1ccc(C(=O)N(C(=O)c2ccc(OC(C)=O)cc2)c2cc(C)ccn2)cc1 | 47.4% (active) |
| CCOC(=O)c1c(NC(=O)CSc2nnc(CNC(=O)c3ccc([N+](=O)[O-])cc3)n2CCc2ccccc2)sc2c1CCCCC2 | -6.86% (inactive) |
| O=C1CCCC2=C1C(c1c(F)cccc1Cl)Nc1ccc(C(=O)c3ccccc3)cc1N2 (centres undefined) | -16.1% (inactive) |
| c1coc(CNc2ncnc3ccccc23)c1 | 36.3% (active) |
| Cc1cccc(C(=O)Nc2ncc3c(n2)CC(C)(C)CC3=O)c1 | -0.47% (inactive) |
| CCOC1=C/C(=C/c2c(N)n3nc(C(C)C)sc3nc2=O)C=CC1=O | 9.9% (inactive) |
| O=c1oc2ccccc2cc1-c1nnc(-c2ccccc2)o1 | -51.9% (inactive) |
| O=C(NCCc1ccccc1)C(=O)Nc1ccccc1F | -44.1% (inactive) |
| O=C(CNS(=O)(=O)c1cccc2nonc12)NCc1ccccc1 | 8.04% (inactive) |
| O=C(Cc1cccc2ccccc12)N/N=C/c1cccnc1 | 3.15% (inactive) |

| Compound | inhibition |
| --- | --- |
| CCSCCOC(=O)C1=C(C)NC2=C(C(=O)CC(c3cccs3)C2)C1c1ccsc1 (centres undefined) | 1.93% (inactive) |
| COc1cc(OC)nc(Oc2cccnc2/C=N/Nc2ccccc2[N+](=O)[O-])n1 | -11.9% (inactive) |
| CC1=NN(c2ccccc2)C(=O)C1/C=C1\SC(=O)NC1=O (centres undefined) | 13.7% (inactive) |
| O=C1CSC(c2ccc(F)c(F)c2)N1c1ccc(Br)cc1 (centres undefined) | -4.77% (inactive) |
| CCOc1cc(CN2CCC(C(=O)NCCc3ccccc3)CC2)ccc1O | -8.29% (inactive) |
| CC(C)(CO)Nc1ncnc(N)c1[N+](=O)[O-] | 50.6% (active) |
| O=C(NCc1ccccc1)c1csc(Nc2ccc(N3CCOCC3)cc2)n1 | 35% (active) |
| CSCCC(=O)Nc1ccc(Cl)cc1 | 2.57% (inactive) |
| Cn1nccc1-c1cc(F)cc(-c2ccnc(Nc3ccc(-n4cnc(N5CCOCC5)n4)cc3)n2)c1 | 9.9% (inactive) |
| O=C(CN1CCOCC1)NCC1(c2ccccc2)CCCC1 | 4.7% (inactive) |
| CC(=O)N1CCN(Cc2nc(-c3ccc(Cl)cc3)cs2)CC1 | 2.89% (inactive) |
| O=C(NCCCN1CCCC1=O)c1ccc2c(c1)N(Cc1ccccc1)C(=O)CS2=O (centres undefined) | -1.97% (inactive) |
| Clc1ccc(Cn2ncc3c(NCc4cccnc4)ncnc32)cc1 | 19.8% (inactive) |
| O=C(OCCN1C(=O)c2cccc3c(N4CCCCC4)ccc(c23)C1=O)c1cc(Cl)cc(Cl)c1 | -2.51% (inactive) |
| Cc1sc2nc3n(c(=O)c2c1C)N=C(c1cccs1)CS3 | 50.3% (active) |
| CCCCCCc1cc2cc(-c3cn4c(n3)sc3cc(Cl)ccc34)c(=O)oc2cc1O | -3.76% (inactive) |
| COc1ccc(CCNc2nc(-c3c(C)noc3C)nc3c2ncn3Cc2ccc(C(F)(F)F)cc2)cc1 | 40.4% (active) |
| O=C(COc1ccc([N+](=O)[O-])cc1)Nc1ccc2oc(-c3cccc(F)c3)nc2c1 | -7.11% (inactive) |
| c1ccc(Nc2nc(Nc3ccc(N4CCOCC4)cc3)c3ncn(-c4ccccc4)c3n2)cc1 | 3.79% (inactive) |
